This is a sample that favours compounds with a hit; in the whole collection about 7.1% have one here.
IL-1B inflam inh = qHTS for Inhibitors of Inflammasome Signaling: IL-1-beta AlphaLISA Primary Screen | 4.7% of 360,000 active | THP-1 LPS/ATP IL-1B secretion, AlphaLISA, 16 h; stronger effect = lower value | activity change, % at 57.5 µM; in the data active means activity change below about -50%; inconclusive means mostly about -30% to -49%; further: on the % scale 0 is the no-effect control and ±100 the full control effect
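Secreted IL-1B measured by AlphaLISA bead assay after 16 h compound exposure of THP-1 cells; compounds (final up to 57.5 uM) added 1 h before LPS (250 ng/mL) and ATP (1.25 mM) stimulation; lower signal means less secretion.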
MCF10A rerep = A quantitative high throughput screen for small molecules that induce DNA re-replication in MCF 10a normal breast cells; Potency, µM (titrated, usually from 46.1 µM), inactives show at the highest dose activity, positive = re-replication, hits mostly activators; 2.9% of 350,000 active; MCF 10A DNA re-replication, Hoechst nuclear intensity, 48 h; further: potency means the concentration at half of the fitted maximal effect; % of control where 0% means no effect; nearly all actives have a fitted effect of over 50% in size
ATXN2 expr inh = Primary qHTS for Inhibitors of ATXN expression; HEK-293 ATXN2-luciferase reporter, luminescence, 24 h; 0.72% of 360,000 active; Potency, µM (titrated, usually from 57 µM), without a hit: at the highest dose activity change, negative = inhibition, most hits filed as inhibitors; AID 1745845, 2022; further: potency means the concentration at half of the fitted maximal effect; on the % scale 0 is the no-effect control and ±100 the full control effect; nearly all actives have a fitted effect of over 55% in size
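ATXN2-luciferase reporter cells (luciferase flanked by upstream and downstream ATXN2 gene portions) were treated 24 h at 37 °C with compounds at up to 57 uM. SteadyGlo luminescence gave expression; GF-AFC fluorescence gave viability.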
SW480 rereplic = A quantitative high throughput screen for small molecules that induce DNA re-replication in SW480 colon adenocarcinoma cells; 1.8% of 340,000 active; AID 624297, 2012; SW480 DNA re-replication, Hoechst DNA content imaging, 48 h; Potency, µM (series often up to 46.1 µM), for the others: top-dose re-replication activation, actives largely listed as activators; further: potency means the concentration at half of the fitted maximal effect; % of control where 0% means no effect; nearly all actives have a fitted effect of over 55% in size
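Per well, 250 cells were exposed to pinned compound for 48 hr. Nuclear DNA was visualised with Hoechst (40 min, 37 C) and total object intensity recorded by fluorescence scanning.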
PINK1 modulator = A Quantitative High throughput Screen to Identify Chemical Modulators of PINK1 Expression | PINK1 immunofluorescence, high-content cytometry, 24 h | Potency, µM (highest dose often 76.6 µM), without a hit: top-dose activation (PINK1 increase), most hits filed as activators | 0.2% of 410,000 active; active means well fitted activation curve with a large enough effect; inconclusive means small, poorly fitted or top-dose-only effect; cell line not stated here; further: potency means the concentration at half of the fitted maximal effect; % of control where 0% means no effect; nearly all actives have a fitted effect of over 65% in size
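PINK1 protein, normally rapidly degraded, was detected by immunofluorescence after 24 hour compound treatment of a stable cell line. Titration data (5 concentrations) came from laser-scanning cytometry, with CCCP-treated wells as controls.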
S2 tox = Viability Counterscreen for Primary qHTS for Inhibitors of ATXN expression; 0.49% of 400,000 active; Potency, µM (highest dose often 56.7 µM), most hits filed as cytotoxic; AID 651635, 2014; S2 cells (HEK-293 line with an ATXN2-luciferase reporter) viability, CellTiter-Fluor protease fluorescence, 24 h; further: potency means the concentration at half of the fitted maximal effect; nearly all actives have a fitted effect of over 40% in size
Active calls of the source: *; i = inactive; ? = inconclusive; . = not tested or not shown. Unless noted, the call rests on the fitted dose curve; in most records, active means well fitted curve in the direction sought with a large enough effect; inconclusive means small, poorly fitted or top-dose-only effect, or another doubt; inactive means no such curve, though single readings can be large; an effect the other way counts as inactive or inconclusive.

SMILES	IL-1B inflam inh	MCF10A rerep	ATXN2 expr inh	SW480 rereplic	PINK1 modulator	S2 tox
O=C1NC(c2ccc(Cl)c([N+](=O)[O-])c2)Nc2ccccc21 (centres undefined)	-9	6%	-21%	72%	-2%	i
OC[C@H]1O[C@@H](n2cnc3c(=S)nc[nH]c32)[C@H](O)[C@@H]1O	.	.	-14%	.	.	?
Cc1ccc(CC(=O)Nc2ccc(F)c([N+](=O)[O-])c2)cc1C	-7	12%	.	-73%	-3%	i
O=C(Cn1nc(-c2ccccc2)c2cnc3ccccc3c21)Nc1ccccc1	.	.	6%	.	1%	i
O=C(NCc1ccco1)/C(=C/c1ccc(C(F)(F)F)cc1)c1nc2ccccc2[nH]1	-73*	21µM*	28%	21µM*	2%	i
CC(C)NC(=O)[C@@H]1C[C@@H](Sc2nc3ccccc3[nH]2)CN1C1Cc2ccccc2C1	.	.	.	.	-1%	i
COc1cc(/C=C/c2ccc3cccc(O)c3n2)ccc1O	?	12µM*	.	24%	6%	.
CCOc1ccc2nc(C)cc(Nc3ccc4c(c3)OCCO4)c2c1	-100*	25%	?	?	6%	?
O=C(NCCCN1CCOCC1)c1ccc2c(=O)n(Cc3cccc(Br)c3)c(=S)[nH]c2c1	-65*	22%	-24%	?	6%	i
Cc1ccc(-c2csc(NC(=O)c3ccc(C)o3)n2)cc1	0	?	18%	?	10%	i
CCOC(=O)c1ccc(NC(=O)c2cc(=O)c3ccc(C)c(C)c3o2)cc1	.	.	8%	.	2%	i
CC(=O)Nc1ccc(S[C@@H](CCN2CC[C@H](C(C)(C)C)CCC2=O)c2ccccc2)cc1	-74*	?	?	0%	28%	32µM*
Nc1n[nH]c(N)c1N=Nc1ccc(F)cc1	-28	7%	.	?	0%	i
Cc1c(Cl)ccc2c(C(=O)NCCCn3nccc3C)cc(-c3ccccn3)nc12	-3	?	-4%	20%	23%	i
CCc1ccc2[nH]c(=O)c(CN(CCCN3CCOCC3)C(=O)Nc3ccc(Cl)cc3)cc2c1	?	?	-21%	?	0%	i
O=C1NC(c2cccc(OCc3ccccc3)c2)Nc2ccccc21 (centres undefined)	26	2.3µM*	-11%	1.8µM*	1%	?
CC(C)CCNC(=S)Nc1ccc(Br)cc1	-1	?	33%	33%	?	i
CCc1c(C)c2ccc(O)c(CN3CCN(c4cc(Cl)ccc4C)CC3)c2oc1=O	.	.	4%	.	1%	i
CC1CCN(C(=O)c2ccc3c(c2)C(=O)c2ccccc2-3)CC1	-7	.	.	.	0%	.
Cc1c(C(=O)Nc2ccc(F)c(Cl)c2)sc2nc3n(c(=O)c12)CCC3	.	.	.	.	0%	.
CCN1CCN(C(=O)C2CCCN(S(=O)(=O)c3cc(Cl)ccc3Cl)C2)CC1 (centres undefined)	-8	3%	-3%	-1%	1%	i
C[C@H](CO)N1C[C@H](C)[C@@H](CN(C)Cc2ccc(Cl)c(Cl)c2)Oc2c(NC(=O)C3CC3)cccc2C1=O	-84*	29%	?	-2%	1%	.
CCOC(=O)C1(Cc2cccc(OC)c2)CCN(CC=C(C)C)CC1	-13	1%	.	-8%	0%	?
CC1CCC/C(=C\c2ccc(O)cc2)C1=O (centres undefined)	-22	-4%	.	?	0%	i

Screening data deposited in PubChem by National Center for Advancing Translational Sciences (NCATS).
